# Data published in PMC4552634, “A New Set of Chemical Starting Points with Plasmodium falciparum Transmission-Blocking Potential for Antimalarial Drug Discovery” (PLoS ONE, 2015).
# Among all 13,000 compounds or so, about 3,200 (25%) showed an effect of 50% or more. The list shows a part of the results.
# System: P. falciparum stage V gametocytes
# Parameters: BacTiter-Glo ATP luminescence viability of purified stage V gametocytes in 384-well plates, per cent inhibition versus DMSO
# Settings: 48 h, 5 µM; inhibitor
row,Compound,% Inhibition [%]
1,COc1ccc(CNC2CCN(C)CC2)cc1-c1ccc(S(=O)(=O)NCCN2CCCC2)s1 [TCMDC-132259],103.7
2,Cc1ccccc1OCC(O)CN1CCC(C2CCN(CC(O)COc3ccccc3C)CC2)CC1 (stereo not shown) [TCMDC-131841],97.67
3,CN1CCC(NCc2ccc(-c3ccc(C(F)(F)F)cc3)cc2)CC1 [TCMDC-141094],-30.31
4,O=C(NCCSCc1c(F)cccc1Cl)c1cnc2c(c1)nc(-c1cnc(-c3ccccc3)[nH]1)n2CCc1cnc[nH]1 [TCMDC-139691],-6.07
5,CCC(C)CN1CCN(c2ccc(NC(=O)c3cccs3)cc2)CC1C (stereo not shown) [TCMDC-134997],0.3581
6,Cc1cc(N[C@@H](Cc2ccccc2)C(=O)Nc2ccccc2)nc(NCCc2ccc(F)cc2)n1 [TCMDC-134790],26.02
7,Nc1nc(N)c2c(ccc3c2ccn3CCCC2CCCNC2)n1 (stereo not drawn) [TCMDC-138618],26.76
8,CS(=O)(=O)Nc1ccc2[nH]cc(C3CCN(CC4CCC(NC(=O)/C=C/c5ccc(Cl)c(Cl)c5)CC4)CC3)c2c1 (stereo not shown) [TCMDC-139641],-16.95
9,O=c1cc(NCCCNC2CCc3c(Cl)cc(Cl)cc32)[nH]c2ccccc12 (stereo not shown) [TCMDC-139485],17.36
10,O=C(NC1CCN(Cc2ccccc2)CC1)c1cc(C(=O)NC2CCN(Cc3ccccc3)CC2)cc(C(=O)NC2CCN(Cc3ccccc3)CC2)c1 [TCMDC-124568],67.11
11,Oc1ccc(Cc2ccccc2)cc1CNC1CCCCC1 [TCMDC-137598],6.281
12,CO/C(=C\C=C\c1cc2cc(Cl)c(Cl)cc2[nH]1)C(=O)NCCCN1CCCC[C@H]1C [TCMDC-139058],98.53
13,O=c1nc(C=Cc2ccc(Br)cc2)oc2ccccc12 [TCMDC-123878],22.17
14,COc1ccc(NC(=O)[C@H](CC(C)C)Nc2cc(C)nc(Nc3ccccc3)n2)cc1 [TCMDC-134738],-4.957
15,CC(C)(C)NCCN(Cc1ccc(-c2ccc(C(F)(F)F)cc2)cc1)C(=O)Cn1c(CCc2cccc(F)c2F)nc(=O)c2ccccc21 [TCMDC-141080],105.1
16,CCOC(=O)C1CCN(CCCNC(=O)/C(=C/C=C/c2cc3cc(Cl)c(Cl)cc3[nH]2)OC)CC1 [TCMDC-139356],-1.751
17,CCN1CCC(N(Cc2ccc(-c3ccc(C(F)(F)F)cc3)cc2)C(=O)Cn2c(CCc3cccc(F)c3F)cc(=O)c3ccccc32)C1 (stereo not shown) [TCMDC-141300],90.33
18,O=C(/C=C/c1ccc(Cl)c(Cl)c1)NCCCCCCN1CCCN(C(=O)Nc2ccc(F)c(F)c2)CC1 [TCMDC-135938],-42.76
19,N=C(N)NCCN(Cc1ccccc1)c1ccccc1 [TCMDC-131837],26.01
20,Fc1ccc2[nH]c(-c3ccc(-c4ccc(CNCCc5ccncc5)cc4)cc3)nc2c1.O=C(O)C(F)(F)F [TCMDC-132851],-25.93

row,Compound,% Inhibition [%]
1,Cc1ccc(CN2CCN(CC(O)COc3ccc4c(c3)CCC4)CC2)cc1 (stereo not drawn) [TCMDC-141429],-18.62
2,CCCCCCn1c2c(c(=N)c3c1CCC3)CCCC2 [TCMDC-124215],19.97
3,Cc1ccc(Cn2ncc(N3CC(C)NC(C)C3)c(Cl)c2=O)cc1NC(=O)Nc1ccc(-c2ccccc2)cc1 (stereo not shown) [TCMDC-141937],14.65
4,COc1ccc(OC(C)CNC(=O)c2cc([N+](=O)[O-])ccc2-c2ccc(OC)cc2)cc1 (stereo not shown) [TCMDC-132303],16.94
5,Cc1cc(N[C@@H](Cc2ccccc2)C(=O)NCCCOC(C)C)nc(NCCc2ccc(F)cc2)n1 [TCMDC-134866],73.24
6,COc1c(C2CCN(CCCCNC(=O)c3ccc(-c4ccc(Cl)cc4)c(O)c3)CC2)ccc2c1CCCC2 [TCMDC-134282],111.5
7,CC1(CCCCN2CCC(c3c[nH]c4cnccc34)CC2)C(=O)Nc2cccc(Cl)c21 (stereo not shown) [TCMDC-141177],63.64
8,Oc1ccccc1CN1CCN(C(c2ccccc2)c2ccccc2)CC1 [TCMDC-124458],18.52
9,COc1ccc(-c2ccc(NC(=O)c3ccc(F)cc3)cc2)cc1CN1CCCN(C)CC1 [TCMDC-132514],15.06
10,Cc1noc(C)c1-c1cccc(CNCc2cccc(-c3cccc(-c4nc5cccc(C)c5[nH]4)c3)c2)c1.O=C(O)C(F)(F)F [TCMDC-133050],-47.47
11,COc1ccc(-c2cc(C(=O)N[C@@H](Cc3ccccc3)C(=O)NCCN3CCCCC3)ccc2O)cc1 [TCMDC-140804],32.57
12,O=C(NCCCc1ccccc1)c1csc(C2CCCN(C(=O)c3ccc(O)c(-c4cccc5ccccc45)c3)C2)n1 (stereo not drawn) [TCMDC-140154],-33.08
13,O=C(CSc1ccccn1)Nc1c(F)cccc1F [TCMDC-123935],16.99
14,CN1CCN(c2ccnc3ccc(NC(=O)Nc4ccc5ccccc5c4)cc23)CC1 [TCMDC-139343],-1.403
15,Nc1c2c(nc3ccc(NC(=O)c4ccccc4)cc13)CCCC2 [TCMDC-139043],28.63
16,O=C(Nc1ccc(-c2cccc(-c3nc4ccc(C(F)(F)F)cc4[nH]3)c2)cc1)c1ccoc1 [TCMDC-136845],54.13
17,Cc1cc(N2CCCCC2)nc2ccc(NC(=O)c3cc(=O)c4ccccc4o3)cc12 [TCMDC-123602],13.04
18,COc1ccc2ccccc2c1CNCC1CCN(CC2CCCCC2)CC1 [TCMDC-141412],-44.03
19,COc1cc(N(C)Cc2cnc3nc(N)nc(N)c3n2)cc(OC)c1OC [TCMDC-137363],43.25
20,CCNC(=O)Nc1ccc(-c2cnc(N)c(-c3nc4ccc(OC)cc4[nH]3)c2)cc1 [TCMDC-135321],-14.13
